In PubChem BioAssay (NCATS):
Inconclusive results are not listed. Calls of active or inactive are those of the source. The call rests on the fitted dose curve; in most records, active means well fitted inhibition curve with a large enough effect; inconclusive means small, poorly fitted or top-dose-only effect; inactive means flat fitted curve, though single readings scatter.

What was measured:
Test in all cases: qHTS profiling for inhibitors of Plasmodium falciparum proliferation (AID 504749); further: nearly all actives have a fitted effect of over 60% in size
Conditions in all cases: P. falciparum in erythrocytes, SYBR Green DNA, 72 h; series mostly up to 28.7 µM
DIV30 = system: DIV30
Method in brief: (§1)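 Fluorescence of SYBR Green-bound parasite DNA, read at 485/535 nm, served as the growth measure. Infected erythrocytes were cultured with compound 72 h; artemisinin (0.29 uM) and DMSO wells defined the normalization range.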

Dd2 = system: Dd2
Method in brief: as §1

ECU = system: ECU
Method in brief: as §1

FAB9 = system: FAB9
Method in brief: as §1

GB4 = system: GB4
Method in brief: as §1

HB3 = system: HB3
Method in brief: as §1

ICS = system: ICS
Method in brief: as §1

JCK = system: JCK
Method in brief: as §1

N140 = system: N140
Method in brief: as §1

P93_24 = system: P93_24
Method in brief: as §1

P94_40 = system: P94_40
Method in brief: as §1

PAD = system: PAD
Method in brief: as §1

PC15 = system: PC15
Method in brief: as §1

PC26 = system: PC26
Method in brief: as §1

PC49 = system: PC49
Method in brief: as §1

SC27B = system: SC27B
Method in brief: as §1

TAB109 = system: TAB109
Method in brief: as §1

TAB113 = system: TAB113
Method in brief: as §1

TAB165 = system: TAB165
Method in brief: as §1

W2 = system: W2
Method in brief: as §1

Measured: Potency
Potency means the concentration at half of the fitted maximal effect.

CC1(C)S[C@@H]2[C@H](NC(=O)C3(N)CCCCC3)C(=O)N2[C@H]1C(=O)O
inactive: all assays above

CC12CCC(C[N+](C)(CCC[N+](C)(C)C)C1)C2(C)C (stereo not given)
inactive: all assays above

CC(C)(C)c1ccc2c(S(=O)(=O)O)c(C(C)(C)C)ccc2c1
inactive: all assays above

OCC(O)CO
inactive: all assays above

O=P(O)(O)O
inactive: all assays above

CC(=O)Nc1ccc(OC(=O)c2ccccc2O)cc1
inactive: all assays above

COc1cc(C)c(/C=C/C(C)=C/C=C/C(C)=C/C(=O)O)c(C)c1C
inactive: all assays above

CC(C)(CO)[C@@H](O)C(=O)NCCC(=O)NCCSSCCNC(=O)CCNC(=O)[C@H](O)C(C)(C)CO
inactive: all assays above

CCCC(=O)O
inactive: all assays above

C=C(C)C1CC=C(C)CC1 (stereo not given)
inactive: all assays above

CNC(=O)C[C@@H](N)C(=O)N[C@@H](C(=O)N[C@@H]1C(=O)N2[C@@H]1SC(C)(C)[C@@H]2C(=O)O)c1ccc(O)cc1
inactive: all assays above

Cc1cccc(C)c1NC(=O)NC1=CCCN1C
inactive: all assays above

NC(=O)[C@@H]1CCCN1C(=O)[C@H](Cc1cnc[nH]1)NC(=O)[C@@H]1CCC(=O)N1
inactive: all assays above

C=CCN1CCCC1CNC(=O)c1cc(S(N)(=O)=O)cc(OC)c1OC (stereo not given)
inactive: all assays above

CCCCCCCCCCCCOCCCN
inactive: all assays above

CC1=C(/C=C/C(C)=C/C=C/C(C)=C/C(=O)Oc2c(C)c(C)c3c(c2C)CC[C@@](C)(CCC[C@H](C)CCC[C@H](C)CCCC(C)C)O3)C(C)(C)CCC1
inactive: all assays above

CO[C@H]1C[C@@H]2CC[C@@H](C)[C@@](O)(O2)C(=O)C(=O)N2CCCC[C@H]2C(=O)O[C@H]([C@H](C)C[C@@H]2CC[C@@H](OC(=O)C(C)(CO)CO)[C@H](OC)C2)CC(=O)[C@H](C)/C=C(\C)[C@@H](O)[C@@H](OC)C(=O)[C@H](C)C[C@H](C)/C=C/C=C/C=C/1C
inactive: all assays above

Cc1cc(=O)c(C(=O)N[C@@H](C(=O)N[C@@H]2C(=O)N3C(C(=O)O)=C(CSc4nnnn4C)CS[C@H]23)c2ccc(O)cc2)c[nH]1
inactive: all assays above

CCc1ccc(S(=O)(=O)O)cc1
inactive: all assays above

O[C@@H]([C@H](O)[C@H](O)CBr)[C@H](O)CBr
inactive: all assays above

Cc1ccc(S(=O)(=O)O)cc1C
inactive: all assays above

C=CCCCCCCCCC(=O)OC
inactive: all assays above

N=C(N)n1cccn1
inactive: all assays above

C=CCOc1ccc(CC(=O)O)cc1Cl
inactive: all assays above

CN(C)C=Nc1c(I)cc(I)c(CCC(=O)O)c1I
inactive: all assays above

COc1ccc(C(=O)CCC(=O)O)c2ccccc12
inactive: all assays above

O=C(O)[C@H]1CN(C/C=C/P(=O)(O)O)CCN1
inactive: all assays above

CC(C)(COP(=O)(O)OP(=O)(O)OC[C@H]1O[C@@H](n2cnc3c(N)ncnc32)[C@H](O)[C@@H]1OP(=O)(O)O)C(O)C(=O)NCCC(=O)NCCS (stereo not given in full)
inactive: all assays above

Cc1c(Cl)cccc1Nc1ncccc1C(=O)O
inactive: all assays above

CCCCC[C@H](O)/C=C/[C@@H]1[C@H]2C/C(=C/CCCC(=O)O)O[C@H]2C[C@H]1O
inactive: all assays above

NCC[C@H](O)C(=O)N[C@@H]1C[C@H](N)[C@@H](O[C@H]2O[C@H](CN)CC[C@H]2N)[C@H](O)[C@H]1O[C@H]1O[C@H](CO)[C@@H](O)[C@H](N)[C@H]1O
inactive: all assays above

CN1CCC(OC(=O)C(Oc2ccc(Cl)cc2)Oc2ccc(Cl)cc2)CC1
inactive: all assays above

COC(=O)CCC[N+](C)(C)C
inactive: all assays above

NCC(O)CC(=O)O (stereo not given)
inactive: all assays above

CCOC(=S)SSC(=S)OCC
inactive: all assays above

NC(=O)Oc1ccc(Cc2ccccc2)cc1
inactive: all assays above

O=C1[O][Bi][O]c2ccccc21
inactive: all assays above

CC(=O)Oc1cc(C(F)(F)F)ccc1C(=O)O
inactive: all assays above

OC1OC[C@@H](O)[C@H](O)[C@@H]1O (stereo not given in full)
inactive: all assays above

CCN(CC)CCOC(=O)c1cccnc1
inactive: all assays above

C[C@H](O)CN(C)C
inactive: all assays above

CC1=CCC2CC1C2(C)C (stereo not given)
inactive: all assays above

NCC[C@H](O)C(=O)N[C@@H]1C[C@H](N)[C@@H](O[C@H]2O[C@H](CN)[C@@H](O)[C@H](O)[C@H]2O)[C@H](O)[C@H]1O[C@H]1O[C@H](CO)[C@@H](O)[C@H](N)[C@H]1O
inactive: all assays above

C=C1C(CCl)(CCl)C2(Cl)C(Cl)C(Cl)C1(Cl)C2(Cl)Cl (stereo not given)
active: DIV30 1.69 µM | Dd2 2.24 µM | ECU 2 µM | FAB9 3.55 µM | GB4 2.13 µM | HB3 2.51 µM | ICS 0.355 µM | JCK 10 µM | N140 2 µM | P93_24 2 µM | P94_40 2.51 µM | PAD 0.708 µM | PC15 2 µM | PC26 1.9 µM | PC49 3.98 µM | SC27B 1.78 µM | TAB109 3.16 µM | TAB113 2.82 µM | TAB165 1.78 µM | W2 0.849 µM

c1ccc(-n2cnnn2)cc1
inactive: all assays above

O=C(O)Cc1nn(Cc2ccc(Br)cc2F)c(=O)c2ccccc12
inactive: all assays above

CCCCO
inactive: all assays above

C=CC[C@@H]1/C=C(\C)C[C@H](C)C[C@H](OC)[C@H]2O[C@@](O)(C(=O)C(=O)N3CCCC[C@H]3C(=O)O[C@H](/C(C)=C/[C@@H]3CC[C@@H](O)[C@H](OC)C3)[C@H](C)[C@@H](O)CC1=O)[C@H](C)C[C@@H]2OC
active: DIV30 0.849 µM | Dd2 0.112 µM | ECU 1.26 µM | FAB9 2 µM | GB4 3.79 µM | HB3 1 µM | ICS 0.447 µM | JCK 3.98 µM | N140 0.891 µM | P93_24 2 µM | P94_40 2 µM | PAD 1.41 µM | PC15 2.24 µM | PC26 1.69 µM | PC49 2 µM | SC27B 1.78 µM | TAB109 2 µM | TAB113 1.78 µM | TAB165 1.41 µM | W2 0.338 µM

O=C1c2ccccc2C(=O)c2c1ccc(O)c2O
inactive: all assays above

CC(C)(C)CC(C)(C)c1cc(Cc2cc(C(C)(C)CC(C)(C)C)cc(-n3nc4ccccc4n3)c2O)c(O)c(-n2nc3ccccc3n2)c1
inactive: all assays above

CCc1ncnc2cc(OC)c(OC)cc12
inactive: all assays above

COc1ccc(/C=C/C(=O)O)cc1
inactive: all assays above

OCl
inactive: all assays above
